Compound activity as filed in PubChem.
GLD-1 RNA inh – GLD-1-TGE RNA interaction inhibition (C. elegans) | 0.44% of 320,000 active | AID 2280 | inhibition, % at 5.96 µM | purified GLD-1 + fluorescein TGE RNA, fluorescence polarization;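 active = percent inhibition above a per-plate cutoff, the plate mean of test compounds plus 3 SD, cut at about 30% in these data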;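 note: 0% = DMSO wells with GLD-1 and probe and 100% = wells lacking GLD-1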
Target sequence (Q17339 whole entry, looked up): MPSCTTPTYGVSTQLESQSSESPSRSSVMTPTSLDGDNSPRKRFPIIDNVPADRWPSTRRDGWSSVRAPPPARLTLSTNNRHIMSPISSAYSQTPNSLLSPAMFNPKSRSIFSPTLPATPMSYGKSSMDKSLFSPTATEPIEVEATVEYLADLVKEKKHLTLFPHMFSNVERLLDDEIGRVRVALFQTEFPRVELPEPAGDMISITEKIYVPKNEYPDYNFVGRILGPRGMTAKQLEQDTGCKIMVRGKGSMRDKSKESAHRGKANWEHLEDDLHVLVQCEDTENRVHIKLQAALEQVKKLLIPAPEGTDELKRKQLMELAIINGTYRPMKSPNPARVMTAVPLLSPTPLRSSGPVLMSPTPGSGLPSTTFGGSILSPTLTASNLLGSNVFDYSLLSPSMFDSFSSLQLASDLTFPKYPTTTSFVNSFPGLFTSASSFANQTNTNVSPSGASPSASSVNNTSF
eLon inh – E. coli protease La inhibition. purified E. coli Lon protease, fluorescence polarization. inhibition, % at 7.94 µM. P0A9M0. 0.42% of 360,000 active; in the data active = inhibition above about 13%, passing the limit was not always enough;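 note: 0% = enzyme with probe and DMSO and 100% = no enzyme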
BCLXL inh – blocks human Bcl-xL binding to Bim BH3 peptide; Q07817; GST-Bcl-xL / FITC-Bim BH3 peptide fluorescence polarization; inhibition, % at 10.9 µM; 0.7% of 320,000 active; AID 2129;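 active = inhibition above the mean of all tested compounds plus 3 SD, cutoff set per campaign, cut at about 30% in these data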;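 note: 0% = DMSO wells and 100% = unlabeled Bim-BH3 peptide competitor; inhibitors lower millipolarization by displacing the labeled peptide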
MEX-5 binding – C. elegans MEX-5 TCR-2 RNA binding activity; Q9XUB2; MEX-5/FITC-TCR2 RNA binding, fluorescence polarization; hits give low values; activity score (negative = inhibition of binding), % at 10 µM; 0.38% of 300,000 active; AID 1832;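 active = inhibition past about -25% in most replicates, and total fluorescence under double the plate's negative control median, limit read from the data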;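 note: 0% = DMSO and -100% = 5 µM competing unlabeled TCR2 RNA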
EBV gp42 block – blocks Epstein-Barr virus glycoprotein 42 binding; AID 1085; 0.42% of 220,000 active; inhibition, % (tested at 21.74 µM); Fluorescence polarization binding assay, mP read-out; in the data active = inhibition above about 50%
Target sequence (Q1HVG2 whole entry, looked up): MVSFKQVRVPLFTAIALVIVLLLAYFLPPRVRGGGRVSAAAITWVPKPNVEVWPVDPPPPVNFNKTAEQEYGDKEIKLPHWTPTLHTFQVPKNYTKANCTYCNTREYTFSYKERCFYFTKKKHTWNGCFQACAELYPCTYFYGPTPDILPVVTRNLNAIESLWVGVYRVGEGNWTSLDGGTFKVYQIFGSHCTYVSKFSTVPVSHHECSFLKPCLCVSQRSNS
* = called active by the depositor; i = inactive; x = no result given. Sampled rows, rich in hits. Any-hit rate of the full collection: about 1.3%.

SMILES | GLD-1 RNA inh | eLon inh | BCLXL inh | MEX-5 binding | EBV gp42 block
O=C(O)C1Nc2c(cccc2C(F)(F)F)C2C=CCC12 (configuration not stated) | x | x | x | -29.1* | x
N#C/C(=C\c1cccnc1)C(=O)Nc1ccccc1 | 28.6 | -0.5 | 30.7* | x | -5.8
COc1ccc(-c2nnc(-c3cc4c(ccc5ccccc54)oc3=O)o2)cc1 | -6.9 | -6.2 | 6.1 | -41.7* | 50.7*
O=C1NC[C@@H](CCCCN2C[C@H](Cc3ccc(O)cc3)N(Cc3ccccc3)C(=O)C2=O)N(Cc2ccccc2)C1=O | x | -9.4 | x | x | x
CN(C)c1ccc(/C=C(\C#N)C(=O)Nc2nc3c(s2)CCN(Cc2ccccc2)C3)cc1 | -209.3 | i | -98.9 | -15.2 | 105.7*
Cc1cnc(CNC(=O)CC2C(=O)NCCN2Cc2ccccc2C(F)(F)F)cn1 (configuration not stated) | 26.5 | 14.2 | 34.6* | -14.5 | x
COc1ccccc1Cc1c(-c2ccc(C#N)cc2)nc2c3ccccc3ccn12 | x | -4.2 | x | x | x
COc1cc([C@@H]2[C@H]3CN(C)CC=C3C(C#N)=C(N)C2(C#N)C#N)cc2c1OCO2 | 20.9 | -12.3 | 53.7* | x | 9.4
O=C1CCCC2=C1C(c1ccc(O)c(O)c1)c1c(ccc3ncccc13)N2 (configuration not stated) | 0.6 | 9.1 | 35.7* | -9.3 | 7.4
Cc1ccc(C)c(NC(=O)CN(C)C(=O)c2ccccc2OCc2c(C)noc2C)c1 | 3.6 | -6.7 | 1.6 | x | x
CC(/C=C/c1ccc(N(C)C)cc1)=N/N=C1/NC(=O)CC(C(=O)Nc2ccc(Cl)cc2)S1 (configuration not stated) | -11.6 | -63.7 | -7.2 | 2.6 | -50.0
O=C(CN1CCCC1)Nc1cccc(Cl)c1 | -1.9 | -7.3 | -0.4 | -3.5 | x
CC1(C)CC(NS(=O)(=O)c2ccc(F)cc2)CC(C)(C)N1 | -0.5 | -3.5 | 0.6 | 2.8 | x
O=C(O)c1cccc2c1C(=O)c1ccccc1-2 | 2.0 | -6.5 | 3.7 | 1.3 | -5.8
Cc1cc(-c2ccco2)c(C#N)c2nc3ccccc3n12 | -14.2 | 4.2 | 85.5* | -20.3 | x
Cc1cccc(S(=O)(=O)c2c(N)n(Cc3ccco3)c3nc4ccccc4nc23)c1 | 68.7* | -45.5 | 37.1* | -0.1 | 3.7
CSc1ccc(Cn2c(C)c(C(=O)NCc3cccs3)sc2=O)cc1 | x | 2.1 | x | x | x
Cc1cc(CC(=O)O)c2oc(-c3ccoc3)cc(=O)c2c1 | 7.4 | x | 38.2* | -11.0 | x
Cc1cc(C)c(S(=O)(=O)N2CCCC(C(=O)NC3CCCC3)C2)c(C)c1 (configuration not stated) | 3.5 | 2.0 | 6.6 | 0.1 | x
CCN(CC)c1ccc(/C=C(/C#N)c2nc3ccccc3[nH]2)c(OC(C)C)c1 | -50.8 | -479.5 | -26.2 | -33.0* | 48.0
COc1ccc2nc3cc(Cl)ccc3c(Nc3cc(CN4CCCC4)c(O)c(CN4CCCC4)c3)c2n1 | -1.0 | 4.1 | 5.0 | -35.7* | x
O=C(/C(=C(\[O-])c1ccccc1)[n+]1ccc2ccccc2c1)c1ccc(Cl)cc1 | 3.6 | -20.7 | 8.6 | -9.7 | 66.6*
OCc1cccc(Nc2ncnc3sc4c(c23)CCCCC4)c1 | 1.1 | 4.4 | 1.8 | 0.3 | x
CCc1ccc(N2CC(C(=O)Nc3ccc4c(c3)OCCO4)CC2=O)cc1 (configuration not stated) | 3.7 | -8.6 | 2.2 | 0.2 | x
NC(=O)c1c(NC(=O)CSc2nnc(-c3ccco3)n2-c2ccccc2)sc2c1CCC2 | 3.2 | -16.5 | 8.0 | 0.7 | 67.5*
SMILES | GLD-1 RNA inh | eLon inh | BCLXL inh | MEX-5 binding | EBV gp42 block
CCOCC(=O)Nc1ccccc1C(=O)O | 7.8 | -4.0 | 4.5 | 1.1 | -7.1
Cc1ccc(-n2[nH]c(C)c(C=Nc3ccc4[nH]c(=O)[nH]c4c3)c2=O)cc1C | 15.0 | 0.3 | 60.4* | -6.6 | 23.3
CC(C)CCN(C(=S)Nc1cccc(F)c1)C1CCN(C(C)C)CC1 | 2.1 | -0.5 | 4.3 | 1.6 | -13.7
CN(C)CCCNc1cc(O)c2ncccc2c1 | 33.4* | 17.0 | x | x | x
CCOc1ccc(S(=O)(=O)N(C)CC(=O)NCc2ccccn2)cc1 | 1.2 | -1.1 | 0.0 | 1.1 | x
COC(=O)C1=C(O)/C(=C\c2ccc(CNS(=O)(=O)c3ccc(Cl)cc3)o2)N=C1C | 7.9 | -6.9 | 19.8 | -2.6 | -10.9
COCCCNc1c2c3c(cccc3[nH]c1=O)C(=O)c1ccccc1-2 | 74.8* | -38.2 | 116.9* | x | -88.1
O=C(O)CSc1c2c(nc3cc(C(=O)N4CCOCC4)ccc13)CCCC2 | 18.2 | 5.0 | 37.1* | -8.9 | -8.9
COCC(=O)NCCc1ccc(S(N)(=O)=O)cc1 | -1.9 | -5.4 | -1.0 | -5.1 | 16.8
Cc1ccc(CCN2CC(C(=O)NC3CCC(C)CC3)CC2=O)cc1 (configuration not stated) | x | -6.2 | x | x | x
CC1(C)CC(NS(=O)(=O)c2ccc(S(N)(=O)=O)cc2)CC(C)(C)N1 | 88.8* | 10.2 | 96.8* | -8.0 | x
CN(C)c1ccc(/C=C/c2nc3ccccc3c(=O)[nH]2)cc1 | -109.0 | -383.3 | -0.6 | -33.2* | x
Cn1c2ccccc2c2cc(/C=N/NC(=O)c3cc(O)ccc3O)ccc21 | 8.1 | 5.3 | 32.3* | 1.1 | x
CNc1ncnc2c1ncn2-c1ccccc1 | x | -12.2 | x | x | x
CCOC(=O)N1CCN(C(=O)c2ccc3c(SCC(=O)O)c4c(nc3c2)CCCC4)CC1 | 16.4 | -9.2 | 24.8 | 0.1 | -11.9
CC1(Cc2ccccc2Cl)C(=O)Nc2c(Cl)ccc(Cl)c21 (configuration not stated) | x | 0.7 | x | x | x
Cc1ccccc1Nc1nc(N)nc(COC(=O)c2ccco2)n1 | -8.9 | 6.2 | x | x | x
COc1ccccc1-n1nnnc1SCC(=O)Nc1ccc(C)c(N)c1 | 92.6* | -6.7 | 140.6* | 1.1 | x
Cc1ccc(C(=O)COc2cc(C)nc3nncn23)cc1 | 3.3 | -7.8 | 0.1 | -0.3 | -9.1
COc1ccc2c(c1)OCC1=C2CCC2(C)C(=O)CC=C12 (configuration not stated) | 39.3* | x | 40.1* | -12.9 | -8.9
COc1cc([N+](=O)[O-])cc(/C=N/NC(=O)Cn2cncn2)c1O | 1.4 | -13.5 | 3.6 | -11.9 | -4.7
CC1(OC(=O)C2CCCC2)C(=O)C=C2C=C(c3ccsc3)N(C3CCCCC3)C=C2C1=O (configuration not stated) | 24.4 | 14.0 | 30.2* | -2.5 | 23.9
CC1(C)CC(=O)C2=C(C1)Nc1ccccc1NC2c1cc(Cl)ccc1O (configuration not stated) | 9.8 | 4.4 | 13.2 | -4.5 | x
C/C(=N/NC(=O)c1nnn(-c2nonc2N)c1COc1ccccc1)c1ccccc1 | -4.5 | 3.1 | 7.8 | -4.1 | x
CC(O)(c1ccc(F)c(F)c1)c1nc(-c2cnc3ccccc3c2)cs1 (configuration not stated) | x | 9.0 | x | x | x
